According to PubChem BioAssay AID1508615 (Milbrandt Lab, Department of Genetics, Washington …, 2020):
In all, about 1,600 compounds went through this assay and about 20 (1%) were called active. The full list was thinned out, with actives kept by preference. Unmarked numbers belong to inactive results.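 Rule for the calls: active = ratio of uncleaved NAD to its breakdown product ADP-ribose above 4, meaning the enzyme was inhibited; inactive = the rest.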

These compounds were tested against NAD(+) hydrolase SARM1 (Homo sapiens) (UniProt Q6SZW1) (assay: inhibition of SAM-TIR NAD hydrolysis to ADPR – cell lysate, HPLC readout, primary screen (AID 1508615;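 note: substrate NAD at 5 µM with 60 min at 37 °C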)). Settings: HEK293T SAM-TIR lysate, NAD/ADPR ratio by HPLC; at 5 µM; stronger effect = higher value.
Chain of NAD(+) hydrolase SARM1 (Homo sapiens) (Q6SZW1 whole entry, looked up): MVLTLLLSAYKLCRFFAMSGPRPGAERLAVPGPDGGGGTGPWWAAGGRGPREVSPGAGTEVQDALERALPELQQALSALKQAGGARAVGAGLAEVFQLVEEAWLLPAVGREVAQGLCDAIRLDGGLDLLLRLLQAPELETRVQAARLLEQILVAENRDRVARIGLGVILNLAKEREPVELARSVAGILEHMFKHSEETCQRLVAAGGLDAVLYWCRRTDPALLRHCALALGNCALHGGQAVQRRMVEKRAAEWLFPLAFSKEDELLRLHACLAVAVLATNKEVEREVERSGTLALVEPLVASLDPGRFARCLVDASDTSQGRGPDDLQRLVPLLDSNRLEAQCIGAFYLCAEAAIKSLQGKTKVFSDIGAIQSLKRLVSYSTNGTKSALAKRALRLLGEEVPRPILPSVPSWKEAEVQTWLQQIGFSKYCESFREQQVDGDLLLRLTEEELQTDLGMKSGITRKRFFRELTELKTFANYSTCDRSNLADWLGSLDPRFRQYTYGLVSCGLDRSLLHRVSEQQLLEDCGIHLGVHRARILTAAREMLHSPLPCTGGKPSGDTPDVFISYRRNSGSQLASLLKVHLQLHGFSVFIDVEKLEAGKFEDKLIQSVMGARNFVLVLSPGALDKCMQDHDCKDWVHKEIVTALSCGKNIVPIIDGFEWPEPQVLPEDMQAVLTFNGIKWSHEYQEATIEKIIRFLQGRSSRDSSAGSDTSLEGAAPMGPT

| SMILES | NAD/ADPR ratio |
| --- | --- |
| Cc1cc2cc3c(=O)[nH]c(=O)cc-3n(CC(O)C(O)C(O)CO)c2cc1C (centres undefined) | 3.3 |
| O=C1NC(=O)C2(CCc3ccccc32)N1 (centres undefined) | 3 |
| CC(=O)c1cc(O)c2ccccc2c1O | 10.2 (active) |
| CC(C)C(=O)Nc1cccnc1 | 3 |
| CC1(CN2CCCC2)CCC(NC(=O)C(c2ccccc2)c2ccccc2)C(C)(C)O1 (centres undefined) | 3 |
| O=C(OCC1CCC=CO1)C1CCC=CO1 (centres undefined) | 3 |
| CCCCOc1ccc(NC(=O)Nc2nnc(C)s2)cc1 | 3 |
| Oc1ccc(Cc2ccccc2Cl)c(O)c1 | 3 |
| Cn1cnc([N+](=O)[O-])c1Sc1ncn[nH]1 | 3 |
| S=c1nc[nH]c2c1cnn2-c1ccccc1 | 3 |
| S=C1N(c2ccccc2)CN(C2CCCCC2)CN1c1ccccc1 | 3 |
| O=C(O)CCNC1CCCCC1 | 3 |
| Cc1ccc(NC(=S)NC(=O)c2ccccc2)cc1NC(=S)NC(=O)c1ccccc1 | 3 |
| Cc1nc2c(O)cccc2cc1CO | 3 |
| [O-]/[N+](=C\c1ccccc1)CC1(O)CCCCC1 | 3 |
| NC(=O)N/N=C1\CC2CC1C1C=CCC21 (centres undefined) | 3 |
| O=C1c2cc([N+](=O)[O-])ccc2-c2cc(Br)c(N=C(NO)C(F)(F)F)cc21 | 3 |
| Nc1ccc(Br)cc1Br | 3 |
| Cc1cc(NC(=O)c2ccccc2)nc(C)n1 | 3 |
| NC(=O)CCC(C(=O)O)N1C(=O)C2C3CCC(C3)C2C1=O (centres undefined) | 3 |
| O=C(O)c1ccc(NCc2nc3ccccc3[nH]2)cc1 | 3 |
| Cc1ccc([N+](=O)[O-])cc1NC(=O)Nc1cccc(F)c1 | 3 |
| O=c1oc(-c2ccccc2)c(-c2ccccc2)c2ccccc12 | 3 |

| SMILES | NAD/ADPR ratio |
| --- | --- |
| O=c1[nH]c(C(F)(F)C(F)(F)C(F)(F)F)no1 | 3 |
| S=c1cn[nH]c2ccccc12 | 3 |
| Cc1nc(N)nc(Nc2ccc(C#N)cc2)c1Br | 3 |
| Nc1ncnc2c1ncn2C1OC(CO)C(O)C1N (centres undefined) | 3 |
| O=C(O)CCC1(c2ccccc2)NC(=O)NC1=O (centres undefined) | 3 |
| COc1ccc2c(c1)c1ccc3c(c1n2C)C(=O)C=CC3=O | 7.6 (active) |
| COc1cc(/C=N/Nc2nc3c([nH]2)c(=O)n(C)c(=O)n3C)ccc1O | 3 |
| CCCCOP(=O)(OCCCC)C1(C)CC(=O)CC(C)(C)C1 (centres undefined) | 3 |
| C=CCN(CC=C)C(=O)Nc1cc(OC)ccc1OC | 3.2 |
| C#CCSc1nnnn1-c1ccc(Br)c(C)c1 | 3 |
| COC(=O)c1cncc(C)c1 | 3 |
| CCCCCn1cnc2c(=S)nc(N)[nH]c21 | 3 |
| COc1ccc2nc3cc(Cl)ccc3c(C#N)c2c1 | 3 |
| C1=CC2(C=C1)OC21CCC2(C=CC3(C2)OC3C2CCCCC2)CC1 (centres undefined) | 3 |
| O=C1C(=Nc2cccc(Cl)c2)CC(c2ccc(Cl)cc2)N1c1cccc(Cl)c1 (centres undefined) | 3 |
| COc1cc2c(O)cc(C(=O)O)c(-c3cc(OC)c(OC)c(OC)c3)c2cc1OC | 3 |
| O=C(O)C(Cc1ccccc1N(CCO)CCO)N1C(=O)c2ccccc2C1=O (centres undefined) | 3 |
| O=C(c1cccnc1)c1cc(-c2ccccn2)c(=O)n2ccccc12 | 3 |
| CC1CCC(C(C)C)C(NC(=O)c2ccncc2)C1 (centres undefined) | 3 |
| CCOC(=O)c1c[nH][nH]c1=O | 3 |
| CC(C)(c1cc(Cl)c(O)c(CN2CCOCC2)c1)c1cc(Cl)c(O)c(CN2CCOCC2)c1 | 3 |
| CN(C)C(=O)c1cccc(COc2ccc(N3C(N)=NC(N)=NC3(C)C)cc2Cl)c1 | 3 |
| Cc1nc2ccc(Cl)cn2c1[N+](=O)[O-] | 3 |

| SMILES | NAD/ADPR ratio |
| --- | --- |
| COc1cccc(NC(=S)Nc2ccc(O)cc2)c1 | 3 |
| O=C1c2cccc(Oc3ccccc3)c2C(=O)c2cccc(Oc3ccccc3)c21 | 3 |
| O=[N+]([O-])c1ccc(NN=C(c2ccccc2)c2ccccc2)nc1 | 2.8 |
| O=c1c2ccccc2ncn1-c1ccc(Cl)cc1 | 3 |
| COc1cc(CC(=O)C(=O)O)oc(=O)c1 | 3 |
| NC(N)=NC(=S)Nc1ccc(Cl)cc1 | 3 |
| COc1ccc(C(=S)N2CCN(c3ccccc3Cl)CC2)cc1OC | 3 |
| CCOC(=O)/C(C#N)=C1\SS/C(=C(/C#N)C(=O)OCC)S1 | 7.9 (active) |
| CCC(CO)Nc1nc2ccc(Cl)cc2c2ccccc12 (centres undefined) | 3 |
| Nc1nc(N)nc(C2C=CCCC2)n1 (centres undefined) | 3 |
| O=[N+]([O-])c1cccc(/C=C/c2ccccn2)c1 | 3 |
| NNC(=O)CNC(=O)Nc1n[nH]c(=S)s1 | 3 |
| Cn1c2ccccc2c2ccc3c(c21)C(=O)C=CC3=O | 12.5 (active) |
| Cc1cc(=O)n2c3c(c4c(cc13)c(CN(C)C)cc(=O)n4C)OC2 | 3 |
| C(=C\c1ccncc1)/c1ccncc1 | 3 |
| CN(C)C(=S)/N=c1\ssc(=S)n1Cc1ccco1 | 3 |
| Cc1c(N2CCCC2)cc2c(c1NC(=O)c1ccccc1Cl)C(C)(C)CC2(C)C | 3 |
| O=C(O)c1ccc(OCCOc2ccccc2)cc1 | 3 |
| CCOC(=O)/C(C#N)=C/c1cccc(C)c1 | 3 |
| O=c1cc[nH]c2c(Cl)cccc12 | 3 |
| CN(C)CC1C2CCC(C2)C1O (centres undefined) | 3 |
| NC(=O)SCC(=O)Nc1ccccc1C(=O)O | 3 |
| COC(=O)C1(C(=O)OC)C2C(=O)C3C(C21)C3(C(=O)OC(C)(C)C)C(=O)OC(C)(C)C (centres undefined) | 3 |

| SMILES | NAD/ADPR ratio |
| --- | --- |
| O=C(Oc1ccc[nH]c1=O)c1cccc(Cl)c1 | 3 |
| Cc1ccc(N2CCN(CC(O)COc3cccc(C)c3)CC2)cc1 (centres undefined) | 3 |
| CC(=O)Nc1ccc(Cc2nc3c([nH]2)c(=O)n(C)c(=O)n3C)cc1 | 3 |
| COC(=O)CC1(C(=O)OC)Nc2cc(Cl)c(Cl)cc2S(=O)(=O)N1O (centres undefined) | 13.5 (active) |
| CC1=C(c2ccccc2)C=NNCC1=O | 3 |
| Nc1ccc2c(c1Cl)C(=O)c1ccc(N)c(Cl)c1C2=O | 3 |
| CN1C(=O)CC2(C)C1=CCc1scnc12 (centres undefined) | 3 |
| CC(O)c1nc2c(c(=O)n(C)c(=O)n2C)n1C (centres undefined) | 3 |
| CCCCSc1nc(C(=O)O)cc(=O)[nH]1 | 3 |
| Nc1ccc(C(=O)Oc2ccc([N+](=O)[O-])cc2)cc1 | 3 |
| COC(=O)Nc1csc2c1NC(=O)CCCC2 | 3 |
| CCOc1ccc(NC(=O)N(O)C2(C#N)CCCCC2)cc1 | 3 |
| O=C(Nc1ccc(Cl)cc1)c1cc2c(cc1O)[nH]c1ccccc12 | 3 |
| O=C(Nc1ccc(Cl)c([N+](=O)[O-])c1)Nc1nc2ccccc2s1 | 3 |
| Nc1ncnc2c1ncn2C1C=C(CO)C(O)C1O (centres undefined) | 3 |
| N#Cc1cnn(-c2cccc(Cl)c2)c1-n1cccc1 | 3 |
| C=CCNC(=S)Nc1cccc([N+](=O)[O-])c1 | 3 |
| Nc1nc(=S)c2ncn(C3CCCC3)c2[nH]1 | 3 |
| O=C1NC(=O)N2CCSC2(Cc2ccccc2)N1 (centres undefined) | 3 |
| CCN(CC)CCNC(=O)c1ccc(NCN2C(=O)NC(c3ccccc3)(c3ccccc3)C2=O)cc1 | 3 |
| Cc1cc2c(cc1[N+](=O)[O-])NC(CNC(C)C)CC2 (centres undefined) | 3 |
| COC1CC(C)C(OC)c2cc(O)cc(c2O)NC(=O)/C(C)=C/C=C\C(C)C(OC(N)=O)/C(C)=C\C(C)C1OC (centres undefined) | 3 |
| CCCCOc1nc2c(c(=O)n(C)c(=O)n2C)n1C | 3 |

| SMILES | NAD/ADPR ratio |
| --- | --- |
| O=C1C=C(c2ccccc2)OC(=O)C1C(=O)c1ccccc1 (centres undefined) | 3 |
| CC1(C)CC(=O)C(CC(=O)c2ccccc2)=C(NN=C(N)N)C1 | 3 |
| Cc1cccc(NC(=S)Nc2cccc(C)n2)n1 | 3 |
| CC1(C)CCCC2(C)C(OCCO)=CC(=O)C=C12 (centres undefined) | 3 |
| O=C(c1ccccc1)C1C(c2ccccc2)C1[N+](=O)[O-] (centres undefined) | 5.3 (active) |
| Cc1ccc(N=Nc2c(N)nn(-c3ccccc3)c2N)cc1 | 3 |
| Cc1cc(=O)c2cc(C(=O)c3ccccc3)ccc2[nH]1 | 3 |
| CC(NC(=O)c1ccc(Cl)c(Cl)c1)c1ccc(-c2ccccc2)cc1 (centres undefined) | 3 |
| CCN1CCC(Nc2ccnc3cc(Cl)ccc23)CC1 | 3 |
| O=C(c1ccccc1)c1ccc(Sc2ccc([N+](=O)[O-])cc2)cc1 | 3 |
| Cn1ncc2c(Nc3ccccc3Cl)nc(Nc3ccccc3Cl)nc21 | 3 |
| Cc1ccc(/C=C2\CCOC2=O)cc1 | 3 |
| COC(=O)C1=CC(=O)N2CCN=C2S1 | 3 |
| Cc1ccc2c(c1)sc1nncn12 | 3 |
| Cn1cnc([N+](=O)[O-])c1Sc1nnc(-c2cccnc2)n1C | 3 |
| N/C(CC(=O)Nc1cc(C(F)(F)F)ccc1Cl)=N\O | 3 |
| O=[N+]([O-])c1cc2cccnc2c2ncccc12 | 3 |
| COc1ccc(C2=NC(=O)NC2c2ccc(OC)cc2)cc1 (centres undefined) | 3 |
| Cc1cc(O)c(-c2cc(O)c(C)cc2O)cc1O | 5.8 (active) |
| O=C(O)C(Cc1cn[nH]n1)=NO | 3 |
| COc1cc(CCC(=O)O)on1 | 3 |
| CSc1cccc(NC(=O)Nc2nc3c(C)cccc3s2)c1 | 3 |
